# The supplement of paper PMC6555819
# Experiments:
# Experiment in all cases: PBM binding z-score (relative to random genomic background probes); higher = stronger binding; sequences stand for … in GC…GCGATTGACAGCGTAGAATGAAGG
# [1] = system: FXR:RXRa (NR concentration 270 nM, RXRa partner concentration 90 nM)
# Procedure, shortened: (§1)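 Ligand-free nuclear receptor dimers were applied to custom Agilent 4×180K protein-binding microarrays whose double-stranded probes carried direct-repeat seeds, single-nucleotide variants, half-site ablations and random human genomic background sequences in 34-nt variable regions. Incubation lasted 1 h. Binding z-scores were computed against the random background probes from regression-normalized fluorescence.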
# [2] = system: LXRa:RXRa (NR concentration 270 nM, RXRa partner concentration 90 nM)
# Procedure, shortened: as §1
# [3] = system: LXRa homodimer (NR concentration 270 nM)
# Procedure, shortened: as §1
# [4] = system: LXRb:RXRa (NR concentration 270 nM, RXRa partner concentration 90 nM)
# Procedure, shortened: as §1
# [5] = system: LXRb homodimer (NR concentration 270 nM)
# Procedure, shortened: as §1
# [6] = system: PPARa:RXRa (NR concentration 270 nM, RXRa partner concentration 90 nM)
# Procedure, shortened: as §1
# [7] = system: PPARg:RXRa (NR concentration 180 nM, RXRa partner concentration 90 nM)
# Procedure, shortened: as §1
# [8] = system: PPARg:RXRa 270nM:90nM, anti-RXR (NR concentration 270 nM, RXRa partner concentration 90 nM)
# Procedure, shortened: as §1
# [9] = system: PPARg:RXRa 30nM:10nM, anti-RXR (NR concentration 30 nM, RXRa partner concentration 10 nM)
# Procedure, shortened: as §1
# [10] = system: PPARg:RXRa 90nM:30nM, anti-RXR (NR concentration 90 nM, RXRa partner concentration 30 nM)
# Procedure, shortened: as §1
# [11] = system: PPARg:RXRa DBDmut IVT, anti-RXR (DBD mutation: RXRa K156A/R161A, NR concentration 270 nM, RXRa partner concentration 90 nM)
# Procedure, shortened: as §1
# [12] = system: PPARg:RXRa IVT, anti-PPARg (NR concentration 270 nM, RXRa partner concentration 90 nM)
# Procedure, shortened: as §1
# [13] = system: PPARg DBDmut:RXRa IVT, anti-PPARg (DBD mutation: PPARg1 K132A/R137A, NR concentration 270 nM, RXRa partner concentration 90 nM)
# Procedure, shortened: as §1
# [14] = system: PPARg DBDmut IVT, anti-PPARg (DBD mutation: PPARg1 K132A/R137A, NR concentration 270 nM)
# Procedure, shortened: as §1
# [15] = system: PPARg homodimer (NR concentration 180 nM)
# Procedure, shortened: as §1
# [16] = system: PXR:RXRa (NR concentration 270 nM, RXRa partner concentration 90 nM)
# Procedure, shortened: as §1
# [17] = system: PXR homodimer (NR concentration 270 nM)
# Procedure, shortened: as §1
# [18] = system: RARa:RXR (NR concentration 270 nM, RXRa partner concentration 90 nM)
# Procedure, shortened: as §1
# [19] = system: RARa homodimer (NR concentration 270 nM)
# Procedure, shortened: as §1
# [20] = system: RARb:RXRa (NR concentration 270 nM, RXRa partner concentration 90 nM)
# Procedure, shortened: as §1
Sequence,PBM binding z-score [1],PBM binding z-score [2],PBM binding z-score [3],PBM binding z-score [4],PBM binding z-score [5],PBM binding z-score [6],PBM binding z-score [7],PBM binding z-score [8],PBM binding z-score [9],PBM binding z-score [10],PBM binding z-score [11],PBM binding z-score [12],PBM binding z-score [13],PBM binding z-score [14],PBM binding z-score [15],PBM binding z-score [16],PBM binding z-score [17],PBM binding z-score [18],PBM binding z-score [19],PBM binding z-score [20]
CCTCGGATGACAGAAGGTCAGAGCTGTCCGCTTT,1.3,1.79,0.493,1.37,0.0484,2.01,0.0217,0.56,-0.64,0.0995,0.0182,-0.0257,-1.19,-1.32,1.51,1.5,0.235,1.85,0.773,2.59
ACTCTTAGTTGAGACGAGGGCAACCGATAGGTTG,0.56,-0.132,-0.317,0.037,-0.519,0.348,0.499,-0.0707,-0.348,-0.0252,-0.123,0.386,-0.0171,0.118,-0.417,1.34,-0.122,0.668,-0.22,0.939
TCTAGTTGATCAAAGGTCACACACTCGAAATGCG,5.64,5.85,3.84,5.63,1.9,5.8,7.89,7.86,7.94,8.62,2.34,4.45,1.08,1.36,4.93,5.73,2.14,6.33,3.64,4.85
TCTAGTAGATCAAAGGTTAAGAAAGCCGAAGCCT,1.56,2.07,0.141,1.98,-0.538,4.8,8.6,8.24,8.54,8.99,2.37,3.82,0.0215,0.532,1.09,1.86,-0.328,2.97,0.336,1.72
ACTTACGGGTCAACGAGGTTATGGCACGCGTATA,7.06,5.06,0.89,4.51,0.72,5.54,5.52,5.67,2.05,3.95,3.48,4.51,1.34,0.297,3.2,5.1,2.74,5.52,0.8,4.32
ATCTCTAGGTAAAGATAGTTCAGTCAATGCAAAT,0.395,4.34,0.831,0.948,0.433,0.518,0.623,0.469,0.292,0.471,2.07,1.73,0.964,1,0.843,1.05,0.38,0.522,0.556,0.692
CTACCAAGGTGAACAAAGTCGTTGATTACTATTC,0.425,0.395,-0.0192,0.749,-0.488,1.01,0.314,0.548,0.192,0.308,2.31,2.45,0.74,0.992,0.58,0.262,0.0608,0.544,0.222,1.42
CCGACTGGGGCACAGGTTACCATACTCAGTACGA,0.0382,0.072,-0.0129,0.247,-0.88,2.71,6.11,5.67,4.13,6.28,3.76,4.97,-0.354,-0.501,1.14,0.174,-0.362,0.462,0.15,1.07
AGTCAAAGTTCGGGACGAGGTAACGTAAAGCACG,0.65,0.402,-0.198,0.242,-0.3,1.08,1.85,2.33,0.491,1.33,-0.421,0.748,0.226,-0.0246,0.441,0.716,0.0422,0.869,-0.0634,1.86
CCTTATGGGTCAAGGTTATAGCACGGGTGGTACG,4.02,2.78,0.0856,2.3,-0.169,4.23,5.35,5.19,2.54,4.72,4.52,5.46,1.19,0.531,2.47,2.43,0.248,3.32,0.847,3.63
ATATGTAAGTTATCGGGTCATTCAGTTTGCGCAT,2.13,2.33,1.43,2.61,1.02,2.93,1.83,2.22,0.702,1.72,2.89,3.27,1.57,1.8,1.64,3.39,6.97,2.93,1.29,2.05
GGAAGGAGGGCATTCGAGTTGATAGCATGGCGAT,1.31,1.78,0.199,0.866,0.337,1.46,0.926,1.07,-0.0182,0.639,3.26,2.42,-0.146,0.314,0.39,3.38,1.3,0.52,-0.113,1.56
GCTGCTGGGTCAACTGATGGTCAGCTAAAGCTCG,3.55,2.07,-0.346,1.83,-0.326,3.89,2.34,2.93,0.519,1.99,3.67,3.45,0.524,-0.337,1.55,1.94,-0.46,2.61,-0.59,3.98
GCTAGCAGGCCATTTGGGTAACTCAATGACGGGC,-0.758,-0.699,-0.371,-0.899,-0.88,-0.267,0.519,-0.594,-0.844,-0.634,1.07,0.155,-0.238,-1.22,-0.806,-0.696,-0.721,-0.454,-1.37,-0.258
GCTAGCGGGCCATTTGGGTCACTCAATGACGGGC,-0.0868,-0.0931,-0.975,-0.141,-0.972,1.26,0.395,0.262,-0.653,-0.112,1.3,1.48,-0.871,-1.28,-0.0904,0.246,-0.44,0.906,-1.07,1.26
ATTACAGGGTCATCGTAGGCCAGAGTACGCACAG,7.11,6.64,1.78,4.65,2.02,6.2,7.1,6.16,2.72,5.18,2.45,4.43,2.06,2.49,4.05,5.5,1.66,5.52,1.45,4.45
TCGAGTAGGTTAGGGACATTCAGAATGGCGTCGA,0.438,-0.314,-0.491,-0.146,-0.828,0.561,0.371,0.659,1.18,0.799,1.85,1.17,-0.378,-1.4,0.27,-0.0606,-0.414,0.186,-0.0818,0.661
GTACCAAGGTGTATAGGTCGTTGATGAGTAGGCG,0.26,0.421,-0.0152,0.029,-0.37,0.871,0.775,0.814,0.27,0.71,0.000885,0.719,-0.0523,0.342,0.75,0.265,0.0316,0.833,0.17,0.755
ACAGACAGGTGATGAAGGTGACTCAGGCTATCAT,0.202,0.0616,-0.267,0.143,-0.348,0.764,0.82,0.457,-0.1,0.274,0.111,0.845,0.651,0.382,0.791,0.114,0.191,0.48,0.471,0.728
CGTCAAAGTACAAGGTAACGTAACAGAAAGCAGC,0.052,-0.143,-0.279,0.0117,-0.288,0.136,0.969,0.307,0.31,0.0776,0.112,0.638,-0.0581,-0.118,0.323,-0.0227,-0.131,0.281,0.369,1.1
ATCTCTAGGTAAAAGTTCGGTGAATCCCGAGGAT,0.161,0.141,0.132,0.00747,0.757,2.68,5.39,6.18,4.88,6.61,2.29,2.74,1.06,1.26,0.445,0.402,0.883,0.471,0.857,0.906
CCTGCTAGCTCATGGTCAGCTAATCTACAGTATG,-0.461,-0.418,-0.46,-0.626,-0.239,-0.737,-0.225,-0.822,-0.885,-0.895,0.183,-0.609,-0.471,-0.109,-0.356,-0.641,-0.376,-0.681,-0.182,-0.0065
TCATATAGGAAAACAGGTGAAAGTCCGTAAGTTA,1.22,1.13,0.235,1.11,-0.323,1.44,1.13,2.8,4.43,3.77,2.83,1.11,0.0218,0.116,0.804,0.845,0.476,1.14,1.74,0.355
ATCGAAAGGTCGTGGTGAGTATAGAGAAAGGGAA,5.04,4.49,0.646,3.78,1.75,5.5,4.16,4.2,1.54,3.12,1.03,2.12,1.47,1.03,1.89,3.3,0.954,3.84,1.77,4.27
TTACCAAGGTGAAAGGGCGTTGATGCACGCCTTG,1.12,0.702,-0.488,0.742,-0.657,3.48,5.55,5.63,4.32,5.82,1.85,3.87,0.557,0.204,0.404,1.14,-0.361,1.94,-0.167,1.88
ACTATTAGTTGACTTAGGGCAACTGATACGACGC,0.17,0.0575,0.162,0.0522,0.38,0.0544,0.858,0.0451,0.501,0.431,-0.0413,0.813,1.58,1.31,0.722,0.176,0.201,0.431,0.297,1.01
CGAACTAGGTCAAGGATAGTGAATCTCCGCACGC,3.06,1.9,0.0332,1.36,-0.0688,4.56,7.74,6.47,4.24,6.39,8.31,8.31,3.8,1.33,2.41,0.863,-0.425,1.96,0.921,3.73
CGTCCAAGGTCAGAGAGGTCAGTGGATGCCGAGT,6.14,5.17,3.43,4.38,0.285,4.94,3.46,4.26,1.09,2.58,2.81,3.74,0.146,0.0263,3.71,6.17,11.7,5.33,0.8,5.38
